Most compounds without a hit are left out; they make up all but 9.8% or so of the library.
JMJD2E inh – inhibitors of human JMJD2E histone demethylase; Potency, µM (series often up to 57.1 µM), actives largely listed as inhibitors; JMJD2E catalytic domain, FDH-coupled NADH fluorescence (FDH is formaldehyde dehydrogenase); B2RXH2; actives 1.6% (n = 230,000); AID 2147; note: nearly all actives have a fitted effect of over 50% in size
HTT ATP protect – cytoprotection in Huntington HTT-Q103 PC12 cell model | PC12 HTT-Q103 induced, cytoprotection, ATP luminescence, 40 h | Potency, µM (series often up to 56.4 µM), usual class: activators | actives 0.14% (n = 230,000) | AID 1471; active = well fitted curve in the direction sought with a large enough effect; inconclusive = small, poorly fitted or top-dose-only effect, or another doubt; inactive = no such curve, though single readings can be large; an effect the other way counts as inactive or inconclusive; note: nearly all actives have a fitted effect of over 45% in size
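Compounds added alongside 100 nM tebufenozide, which induces toxic Q103 huntingtin exon 1-GFP in stable PC12 cells; surviving cells quantified by luminescent ATP measurement. Medium: phenol red-free DMEM, 5% equine and 5% calf serum.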
CBFb RUNX1 block – CBF-beta/RUNX1 interaction disruption. Q01196+Q13951. AlphaScreen CBFb-His/RUNX1-biotin binding, biochemical. Potency, µM (series often up to 59.8 µM), most hits filed as inhibitors. 230,000 tested, under 10 active; active = well fitted curve in the direction sought with a large enough effect; inconclusive = small, poorly fitted or top-dose-only effect, or another doubt; inactive = no such curve, though single readings can be large; an effect the other way counts as inactive or inconclusive
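Proteins preincubated together for 20 min at RT before compound addition; 15 min later, nickel and streptavidin beads were added and left 90 min prior to AlphaScreen measurement.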
HPGD block – blocks human HPGD enzyme activity. Potency, µM, hits mostly inhibitors. AID 894. purified HPGD, NADH fluorescence kinetic, PGE2 substrate. P15428. actives 4.3% (n = 150,000)
Target sequence (P15428 whole entry, looked up): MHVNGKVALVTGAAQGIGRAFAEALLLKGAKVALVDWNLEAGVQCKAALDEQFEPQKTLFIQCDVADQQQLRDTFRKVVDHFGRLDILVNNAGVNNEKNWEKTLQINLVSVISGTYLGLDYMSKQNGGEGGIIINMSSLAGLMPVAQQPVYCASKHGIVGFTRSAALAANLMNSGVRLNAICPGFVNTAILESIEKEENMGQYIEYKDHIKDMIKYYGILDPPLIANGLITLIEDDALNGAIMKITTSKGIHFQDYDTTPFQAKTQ
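NADH formation kinetics: reaction with 30 uM PGE2 and 1 mM NAD+ (final), 20 nM enzyme, Tris-HCl pH 8 with Tween 20, after 15 min compound preincubation at room temperature. Fluorescence change, last versus first of five reads.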
HttQ103 aggreg – reduces HttQ103-GFP aggregates in PC12 cells | PC12 HttQ103-GFP aggregates, Acumen cytometry, 40 h | Potency, µM (titrated, usually from 46.1 µM), most hits filed as inhibitors | actives 1.1% (n = 220,000) | AID 1688; active = well fitted curve in the direction sought with a large enough effect; inconclusive = small, poorly fitted or top-dose-only effect, or another doubt; inactive = no such curve, though single readings can be large; an effect the other way counts as inactive or inconclusive; note: nearly all actives have a fitted effect of over 60% in size
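Quantitative HTS on tebufenozide-induced (100 nM) PC12 cells stably expressing polyQ103 Huntingtin exon 1–GFP. Reduction of bright GFP aggregates, detected by laser scanning cytometry after lysis, identified actives across the titration.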
ALDH1A1 inh – blocks purified human ALDH1A1 activity. P00352. actives 7.3% (n = 220,000). Potency, µM (top dose mostly 75.3 µM), actives largely listed as inhibitors. AID 1030. Purified ALDH1A1, NADH fluorescence, propionaldehyde substrate
Target sequence (P00352 whole entry, looked up): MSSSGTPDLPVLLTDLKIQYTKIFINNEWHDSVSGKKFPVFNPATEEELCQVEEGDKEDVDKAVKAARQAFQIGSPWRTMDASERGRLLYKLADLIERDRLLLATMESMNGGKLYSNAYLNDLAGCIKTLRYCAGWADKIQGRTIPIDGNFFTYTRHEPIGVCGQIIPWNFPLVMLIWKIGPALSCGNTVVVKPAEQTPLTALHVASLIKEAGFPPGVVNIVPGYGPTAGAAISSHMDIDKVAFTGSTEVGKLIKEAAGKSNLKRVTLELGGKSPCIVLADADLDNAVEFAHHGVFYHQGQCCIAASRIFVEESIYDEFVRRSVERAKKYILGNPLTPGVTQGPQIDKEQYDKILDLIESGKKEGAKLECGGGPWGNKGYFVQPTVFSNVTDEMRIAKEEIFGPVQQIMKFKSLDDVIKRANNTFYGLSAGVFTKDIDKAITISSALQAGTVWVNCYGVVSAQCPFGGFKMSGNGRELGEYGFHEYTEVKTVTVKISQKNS
Large screens that a line does not name were inactive. Unless noted, calls come from the whole dose curve; as a rule, active = well fitted inhibition curve with a large enough effect (not every such curve was filed as active); inconclusive = small, poorly fitted or top-dose-only effect, or another doubt; inactive = no such curve, though single readings can be large or run the other way.

Cc1sc(NC(=O)c2ccco2)c(CN2CCN(Cc3ccccc3)CC2)c1C	JMJD2E inh inconclusive, CBFb RUNX1 block inconclusive, HttQ103 aggreg inconclusive, ALDH1A1 inh 28µM (no result: HPGD block)
COc1ccc(C(=O)CN2CCN(S(=O)(=O)c3cccc([N+](=O)[O-])c3)CC2)cc1OC	JMJD2E inh inconclusive, HPGD block inconclusive, ALDH1A1 inh 20µM
Clc1ccc(OCCCn2cncn2)cc1Cl	ALDH1A1 inh 11µM
COc1ccccc1-n1cnnc1SCC(=O)NCC1CCCO1 (configuration not stated)	ALDH1A1 inh inconclusive (no result: HPGD block)
Cc1ccc2[nH]c(=O)c(CN(CCCN(C)C)C(=O)Nc3ccc(F)cc3)cc2c1	JMJD2E inh inconclusive (no result: HPGD block)
COc1ccc(OC)c(NC(=O)c2ccc3nc(-c4ccccc4)c(-c4ccccc4)nc3c2)c1	ALDH1A1 inh 10µM
Nc1ccc(OC(=O)Nc2ccc(O)cc2)cc1	JMJD2E inh 18µM (no result: HPGD block, ALDH1A1 inh)
CC1(C)C(C(=O)O)N2C(=O)CC2S1(=O)=O (configuration not stated)	HTT ATP protect inconclusive (no result: JMJD2E inh, HttQ103 aggreg)
CCN(CC)S(=O)(=O)c1ccc(OC)c(NC(=O)c2cn(CC)c3nc(C)ccc3c2=O)c1	none (no result: HPGD block)
CN(C)S(=O)(=O)c1ccc(Cl)c(NC(=O)CN2CCNC(=O)C2)c1	none (no result: HTT ATP protect, HPGD block)
CCCCCC(=O)Cc1cc(O)cc2c1C(=O)Oc1cc(O)c(C(=O)O)c(CCCCC)c1O2	JMJD2E inh inconclusive (no result: HPGD block, ALDH1A1 inh)
CC1=C(CO)C(=O)OC([C@@H](C)C2CC[C@H]3C4C[C@H]5O[C@]56[C@@H](O)C=CC(=O)[C@]6(C)C4CC[C@]23C)C1 (some centres not stated)	HTT ATP protect 3.5µM, HttQ103 aggreg inconclusive (no result: HPGD block, ALDH1A1 inh)
Cc1c(-n2c(O)c(C3=c4ccccc4=NC3=O)sc2=S)c(=O)n(-c2ccccc2)n1C	ALDH1A1 inh 7.9µM (no result: HPGD block)
O=C(c1ccco1)N1CCN(C2CC(=O)N(c3ccc4c(c3)OCO4)C2=O)CC1 (configuration not stated)	ALDH1A1 inh inconclusive
COc1ccc(-c2cc(C(=O)NCCc3ccc(S(N)(=O)=O)cc3)c3ccccc3n2)cc1	JMJD2E inh inconclusive, HttQ103 aggreg inconclusive, ALDH1A1 inh inconclusive (no result: HPGD block)
O=C(CCN1C(=O)C2CC=C(Cl)CC2C1=O)NCc1ccco1 (configuration not stated)	ALDH1A1 inh 22µM
COc1ccccc1-c1cc(=O)c2cc(O)ccc2o1	HPGD block 16µM (no result: HttQ103 aggreg)
COCCn1c(SCC(=O)Nc2cc(C)cc(C)c2)nnc1C(C)C	ALDH1A1 inh inconclusive
CC1=CCC(C(=O)O)C(C(=O)Nc2nc3ccc(S(C)(=O)=O)cc3s2)C1 (configuration not stated)	ALDH1A1 inh 0.22µM
CCc1nnc(NC(=O)C2CCCN2C(=O)Nc2ccccc2)s1 (configuration not stated)	none (no result: HPGD block)
O=c1[nH]c2ccc(NC(=S)Nc3ccccc3Cl)cc2[nH]1	HPGD block 22.4µM, ALDH1A1 inh 6.31µM
CCOc1ccc(N/C(C)=C/C(=O)c2ccc(C)o2)cc1	none
CC1CCC/C(=N\NC(=S)NCc2ccccc2)C1 (configuration not stated)	HttQ103 aggreg inconclusive, ALDH1A1 inh inconclusive
CCCNC(=O)c1cccc(Cn2nc(C)c(Br)c2C)c1	none
O=C(c1ccccc1)C1CN(Cc2ccccc2)CCC1(O)c1ccccc1 (configuration not stated)	ALDH1A1 inh 0.22µM (no result: HPGD block)
C/C(CCN1CCCCc2nc(C)c(C)cc21)=N\O[C@@H](C)CN1CCCc2nc(C)c(C)cc21	none (no result: JMJD2E inh, HPGD block, HttQ103 aggreg)
Cc1cc(C)nc(N/N=C/c2ccccc2)n1	HPGD block 14µM, ALDH1A1 inh 10µM
c1ccc(SC(Sc2ccccc2)c2ccc3c(c2)OCO3)cc1	none (no result: JMJD2E inh, CBFb RUNX1 block, HttQ103 aggreg)
O=C(/C=C/c1cccs1)Nc1nc(-c2ccccc2)cs1	HttQ103 aggreg 35µM
O=C(CSc1nc2[nH]ncc2c(=O)[nH]1)N1CCCC1	HTT ATP protect inconclusive
O=S(=O)(Nc1cccc(S(=O)(=O)N2CCOCC2)c1)c1ccc2c(c1)OCCO2	ALDH1A1 inh 25.1µM (no result: HPGD block)
Cc1cc(C)n2nc(C(=O)Nc3ccc4c(c3)OCO4)nc2n1	CBFb RUNX1 block inconclusive, HPGD block 20µM, ALDH1A1 inh inconclusive
CN(C)c1ccc(N=Cc2nc(-c3ccccc3)oc2OC(=O)c2cccc(Br)c2)cc1	HPGD block inconclusive, ALDH1A1 inh inconclusive
c1ccc(CCNc2c3c(nc4ncnn24)CCC3)cc1	HPGD block 18µM, ALDH1A1 inh 3.5µM
COc1ccc(CNC(=O)CSc2nc3cccnc3s2)cc1	ALDH1A1 inh inconclusive (no result: HPGD block)
COc1ccc(C(=O)Nc2cc(=O)[nH]c3ncnn23)cc1	ALDH1A1 inh inconclusive (no result: HPGD block)
CCSCc1nnc(SCC(=O)Nc2ccc(F)cc2)n1CC	ALDH1A1 inh inconclusive (no result: HPGD block)
O=c1cc(-c2ccccc2)oc2cc(O)cc(O)c12	JMJD2E inh inconclusive, ALDH1A1 inh 8.91µM (no result: HttQ103 aggreg)
C/C(=N\NC(=S)Nc1ccccc1C)c1ccc(O)cc1	ALDH1A1 inh 20µM (no result: HPGD block)
O=C(CSc1nnnn1C1CCCC1)Nc1cccc(NC(=O)c2ccco2)c1	ALDH1A1 inh inconclusive
COC1=C/C(=C/c2c(N)n3nc(-c4ccc(C)cc4)sc3nc2=O)C=CC1=O	ALDH1A1 inh 1.1µM (no result: HPGD block)
C=CCOc1ccc2c(c1)c(=O)cc(C(=O)O)n2CC	JMJD2E inh inconclusive (no result: HPGD block)
CN1CCN(NC(=O)c2cccc3ccccc23)CC1	none (no result: HTT ATP protect)
Cc1ccccc1NC(=O)CSc1nnc(-c2ccco2)c(-c2ccco2)n1	JMJD2E inh inconclusive, CBFb RUNX1 block inconclusive, HPGD block 8.9µM, HttQ103 aggreg inconclusive, ALDH1A1 inh 1.3µM
O=C(OCc1ccccc1F)c1ccc2c(c1)-c1ccccc1C2=O	HttQ103 aggreg 0.794µM
N#Cc1ccc(NCC(=O)Nc2ccc3c(c2)OCCO3)cc1	ALDH1A1 inh 13µM (no result: HPGD block)
CC1CCCN(C(=O)Cc2ccc(F)cc2)C1 (configuration not stated)	ALDH1A1 inh inconclusive
FC(F)Oc1ccc(-n2cc(-c3ccc(Cl)cc3)[n+]3c2CCCCC3)cc1	none (no result: HPGD block, ALDH1A1 inh)
NC(=O)COC(=O)CCSc1ccc(Cl)cc1	HTT ATP protect 14µM, HttQ103 aggreg inconclusive (no result: HPGD block)
COc1cc(NC(=O)CSc2nnnn2Cc2ccccc2)cc(OC)c1	none (no result: HPGD block)
O=C(NCCN1C(=O)S/C(=C/c2cccnc2)C1=O)C1CC(=O)N(Cc2ccccc2)C1 (configuration not stated)	none (no result: HPGD block)

High-throughput results (PubChem)
